An excerpt weighted towards active compounds, which were near 5.4% of everything screened.
AHR act: human AHR activation; AHR-responsive luciferase reporter cells, luminescence; activation, % at 5 µM; actives 2.5% (n = 320,000); AID 2796; in the data active means activation above about 47%;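 further: 0% = vehicle wells and 100% = reference agonist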
DAX1 inh: inhibitors of human orphan nuclear receptor DAX1 (NR0B1); P51843; HEK293 Gal4-DAX1 luciferase reporter, luminescence; inhibition, % at 6.75 µM; actives 0.99% (n = 340,000);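 active means inhibition above the mean over all tested compounds plus 3 SD, cut at about 4.2% in these data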;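 further: 0% = DAX1-transfected cells with DMSO and 100% = empty-vector control cells with DMSO; inhibition shows as a rise in luminescence from relieved DAX1 repression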
Target sequence (P51843 207-470 limits assumed): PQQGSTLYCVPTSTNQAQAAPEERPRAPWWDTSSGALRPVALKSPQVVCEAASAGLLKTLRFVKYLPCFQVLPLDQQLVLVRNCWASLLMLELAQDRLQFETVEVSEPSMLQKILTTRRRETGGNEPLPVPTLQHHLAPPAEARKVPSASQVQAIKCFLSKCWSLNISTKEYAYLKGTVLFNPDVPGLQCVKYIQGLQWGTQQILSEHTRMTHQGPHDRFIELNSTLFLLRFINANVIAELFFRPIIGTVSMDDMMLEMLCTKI
HSF1 inh: HSF1 inhibition; NIH3T3-HGL HSE-luciferase, MG132-induced, luminescence 8 h; active compounds read low; activity change, negative = inhibition, % at 7.5 µM (by protocol); actives 0.77% (n = 300,000); AID 2098;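 active means more than half of replicate wells show activity change below -50%, luminescence cut by over half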;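 further: luciferase reports HSF-1 transcriptional activity via heat shock element; 0% = median of DMSO wells and -100% = zero luminescence signal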
GAA850 FXN act: increases GAA850 frataxin promoter reporter activity; actives 0.56% (n = 360,000); activation, % at 6 µM; HEK293 lucGAA850 FXN promoter luciferase reporter, 24 h; percent of 10 µM SAHA response;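 active means activation above the average of all compounds screened plus 3 SD, cutoff fixed separately per campaign, cut at about 7.5% in these data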;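 further: 0% = DMSO wells and 100% = 10 µM SAHA wells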
HSF1 activator: increases HSF-1 driven luciferase reporter signal. NIH3T3-HGL HSF-1 luciferase reporter, MG132, 8 h; 100% = twice DMSO control signal. activation, % at 9 µM. actives 1.7% (n = 300,000);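 active means mean replicate activation of at least 50% with a set share of replicates each reaching 50%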;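 further: 0% = median of the neutral control wells and 100% = twice that signal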
Active calls of the source: *; . = no result shown.

SMILES | AHR act | DAX1 inh | HSF1 inh | GAA850 FXN act | HSF1 activator
CCCCN1C(=O)C(CC(=O)NCCN2CCOCC2)CC(C(=O)N(CC)CC)=C1C (stereo not given) | . | 0.0 | . | 0.5 | .
COc1cc(OC)cc(C(=O)Nc2nc3ccccc3[nH]2)c1 | 39.4 | 0.8 | 7.6 | 7.0 | 16.8
COc1cc(-c2nc3n(n2)C(c2ccc(F)cc2)C2=C(CCCC2=O)N3)cc(OC)c1OC (stereo not given) | 82.4* | 0.5 | 1.8 | 1.3 | -0.5
COCC1CCCCN1C(=O)c1cc(COc2ccc3ncccc3c2)on1 (stereo not given) | -5.5 | -4.7 | -71.7* | -5.0 | -78.9
O=C(CCc1ccc(S(=O)(=O)NCc2ccccc2)cc1)NCc1ccc2c(c1)OCO2 | -0.1 | 0.4 | 0.0 | -1.7 | 6.7
CC(=O)c1sc(NC(=O)c2ccco2)nc1-c1ccccc1 | 0.4 | 0.7 | 14.4 | 2.8 | 22.1
CCOc1cccc(/C=N/NS(=O)(=O)c2ccc(C)c([N+](=O)[O-])c2)c1O | 2.2 | 0.8 | 3.1 | 1.0 | 6.1
Cc1cc2nc(C3CCN(Cc4nnnn4Cc4ccccc4)CC3)[nH]c2cc1C | 54.3* | -1.8 | 14.8 | -2.1 | 11.6
NS(=O)(=O)c1ccc(CNc2nc(-c3cccnc3)nc3ccccc23)cc1 | 7.4 | 4.1 | 6.9 | 1.2 | 10.6
CCCCn1c(CNC(=O)C23CC4CC(CC(C4)C2)C3)nnc1SC(C)CC (stereo not given) | 1.8 | 0.2 | -1.9 | 3.1 | 7.3
Nc1nnc(SCC(=O)c2cccc([N+](=O)[O-])c2)s1 | 5.8 | -0.9 | 5.1 | -0.2 | 10.1
FC(F)(F)c1ccc(C2[C@H]3CN(Cc4cccnc4)[C@H](c4ccccc4)C34CC2(c2ccccc2)C4)cc1 (stereo not given in full) | -1.1 | 0.1 | -3.1 | -2.0 | -8.4
Cc1ccc(NC(=O)CCS(=O)(=O)c2ccccc2)cc1S(=O)(=O)N1CCCCCC1 | . | -2.5 | . | 0.1 | .
O=C(CSc1nnc(CCc2ccccc2)n1-c1ccc(Cl)cc1)c1ccccc1 | 1.8 | -1.4 | -60.0* | -0.8 | -71.1
C=CCc1cccc(CNc2nc3ccccc3n2CCC)c1O | -1.2 | 4.7* | 102.2 | -3.0 | 149.4*
Cc1cc(S(=O)(=O)NCCCN2CCOCC2)c(C)cc1Cl | . | 1.0 | -6.9 | 1.6 | -3.3
Cc1c(C2(O)CCCCC2)[nH]c2cc(C(F)(F)F)ccc12 | 47.9* | -0.5 | . | 1.3 | .
Brc1ccc(OCc2cn3ccccc3n2)cc1 | -5.2 | -0.1 | 53.0 | 4.7 | 83.1*
Cc1noc(C)c1COc1ccc(C(=O)N2CCC(C(N)=O)CC2)cc1 | 3.7 | -0.2 | . | 0.1 | .
CC1=C(C(=O)N2CCOCC2)C(c2c(C)cc(C)cc2C)NC(=S)N1 (stereo not given) | -2.4 | -0.1 | 63.6 | 2.1 | 94.7*
CCCCC(CC)CNC(=O)Cn1c(=S)[nH]c2ncccc2c1=O (stereo not given) | 1.0 | . | -8.4 | . | -8.2
Cc1ccc(NCC(=O)N/N=C/c2ccncc2)cc1 | 64.2* | 0.1 | -3.2 | 0.2 | -0.5
O=C(Nc1cccc(-c2nc3ccccc3s2)c1)c1cccs1 | 45.6 | -2.0 | 12.4 | 3.8 | 35.2
Fc1ccc(CSc2nnc(-c3cnccn3)n2Cc2ccco2)cc1 | 0.8 | 0.6 | 19.1 | 5.0 | 30.2
CCOC(=O)C1CCCN(C(=O)c2ccc(Cl)c(S(=O)(=O)N3CCCCC3)c2)C1 (stereo not given) | -1.6 | -1.7 | 24.1 | 4.1 | 79.1*
SMILES | AHR act | DAX1 inh | HSF1 inh | GAA850 FXN act | HSF1 activator
COc1cc(C)c(NC(=O)Cc2ccsc2)cc1OC | 6.8 | -0.8 | -8.5 | 1.1 | 1.1
CC(C)(C)c1ccc(C(=O)O)c(C(=O)c2ccccc2)c1 | -0.7 | 0.5 | 3.2 | -0.6 | -2.6
CCn1c(/C=C/c2cccc([N+](=O)[O-])c2)nc2ccccc2c1=O | 68.1* | 3.4 | 1.0 | 2.6 | 6.1
COc1cccc(/C=N/Nc2ccccc2C(=O)O)c1O | 31.6 | 5.0* | 18.2 | 4.0 | 24.4
CCCc1cc(C(=O)N(C)CC(=O)Nc2ccc(OCC)c(OCC)c2)sc1C | 2.1 | -0.9 | 0.3 | 1.8 | 1.7
O=C1C=C(Nc2ccccc2C(=O)O)c2ccccc2C1=O | 51.7* | 0.0 | 63.9 | 0.8 | 92.9*
CCOc1cc(/C=C2\CN(C)C/C(=C\c3ccc(O)c(OCC)c3)C2=O)ccc1O | 0.9 | -6.1 | 19.2 | -13.2 | 24.3
CC(=O)N/C(=C\c1ccccc1)C(=O)OCC(=O)c1c(N)n(CC(C)C)c(=O)n(C)c1=O | -0.5 | 4.4* | 0.8 | -0.3 | -12.2
O=C(C1CC(=O)N(c2ccc(Cl)cc2)C1)N1CCC(c2nc3ccccc3[nH]2)CC1 (stereo not given) | 1.2 | -0.5 | -7.9 | -0.8 | 3.2
Cn1cc([N+](=O)[O-])c(C(=O)N(Cc2ccccc2)Cc2ccccc2)n1 | -0.5 | 0.7 | -4.5 | 1.0 | -1.0
COc1ccc(NC(=O)c2cc3ccccc3[nH]2)cc1 | 38.5 | 6.1* | 4.7 | 4.4 | 1.2
CN1C[C@@H]2[C@@H]3C(=O)N(Cc4ccccc4)C(=O)[C@@H]3[C@](Cc3ccccc3)(C1=O)N2C(=O)c1ccc(C(F)(F)F)cc1 | . | -0.3 | . | 1.9 | .
O=C(COc1ccccc1)N1CCN(C(=O)c2ccccc2F)CC1 | 2.0 | -0.7 | -10.0 | -0.2 | -14.5
Nn1c(=O)c2ccccc2n2c(SCc3ccc(C(F)(F)F)cc3)nnc12 | 1.9 | -0.1 | 8.9 | -1.0 | 9.5
Cc1oc2c(c1C(=O)Nc1cccc3ccccc13)CCCC2 | 13.5 | 0.0 | 4.3 | -0.6 | 21.2
COc1ccc2[nH]cc(CCNC(=O)c3ccc4ccccc4n3)c2c1 | 71.1* | -0.8 | 13.7 | 0.9 | 3.8
CS(=O)(=O)c1ccc(NC(=O)c2cccc(-n3cnnn3)c2)cc1 | 4.2 | 1.7 | . | -1.1 | .
CC1(C)CC(NC(=O)c2cc(S(=O)(=O)N3CCCCC3)ccc2Cl)CC(C)(C)N1 | -2.6 | 0.1 | -5.7 | 1.1 | -12.4
CCCn1c(N)c(C(=O)CSc2ncnc3sccc23)c(=O)n(C)c1=O | . | 0.1 | . | -0.1 | .
COc1cccc(/C=N/N2CCN(c3ccccc3OC)CC2)c1 | -1.3 | 1.5 | 2.6 | 3.9 | 0.7
O=C(/C=C/c1ccco1)NC(=S)Nc1nc(-c2ccc(Cl)cc2)cs1 | 10.1 | -0.9 | 22.4 | 3.1 | 63.3*
COc1ccc(C(=O)COc2nc(C)cc(C)c2C#N)cc1 | 47.2* | 1.5 | 7.5 | -0.1 | 4.9
CN(C(=O)Cc1c(C(=O)O)n(C)c2ccccc12)c1cccc(C(F)(F)F)c1 | 1.2 | 0.4 | -9.8 | -0.2 | -17.6
O=C1Nc2ccccc2/C1=C/C(=O)c1cccs1 | 118.0* | -1.3 | -64.9* | -0.3 | -71.2
Fc1ccccc1-c1nc(-c2ccc(Cl)cc2)no1 | 85.4* | 1.4 | 15.0 | 5.8 | 30.0
SMILES | AHR act | DAX1 inh | HSF1 inh | GAA850 FXN act | HSF1 activator
Cc1ccc(CN(CCO)CCO)cc1 | 0.6 | 0.4 | -3.8 | -0.7 | -5.5
O=C(Nc1ccc(SC(F)F)cc1)c1ccccc1F | 2.8 | 6.2* | -29.1 | 1.7 | -48.2
CCOc1ccccc1NC(=O)C(NCC1(N2CCCCC2)CCCCC1)c1ccccc1 (stereo not given) | 1.3 | 4.4* | 0.5 | -6.5 | -21.8
ClCC1CSC(=NC23CC4CC(CC(C4)C2)C3)O1 (stereo not given) | 1.4 | 0.1 | 30.3 | 3.9 | 59.5*
CCOc1cccc(/C=N/NC(=O)c2cc(C3CC3)[nH]n2)c1O | 53.5* | 0.3 | -2.3 | -4.5 | 10.6
O=C1C2C3C=CC(C3)C2C(=O)N1c1ccccc1 (stereo not given) | 0.2 | 0.2 | -8.0 | -0.3 | 4.2
Cc1ccccc1CO/N=C/c1[nH]ncc1Br | -1.2 | 1.7 | -84.9* | 0.9 | -88.7
Nn1c(=O)c2ccccc2n2c(SCc3ccccc3)nnc12 | 1.8 | 0.3 | -68.3* | -3.6 | -76.5
